The values that follow come from the supplement of paper PMC12339681.

Molecules are shown by their SMILES. Where a name gives a salt, the structure may show the parent alone.

This assay has as its system PBMC-derived induced microglia-like cells (piMGLC). Briefly: synaptosome phagocytic index relative to DMSO control (fraction of DMSO); higher = more phagocytosis. Conditions: concentration: 10 uM (2 uM for compounds listed in Table S2); pretreatment time: 24 h; assay time: 3 h.
For `CC1CCN(CC[C@H]2CCCN2S(=O)(=O)c2cccc(O)c2)CC1`, the synaptosome phagocytic index turned out to be 0.817. As for `N[C@@H](CC(=O)O)C(=O)O` [L-Aspartic_acid], the synaptosome phagocytic index was 0.871.

For the molecule `COc1ncc(F)cc1CNc1ccc(Cc2c[nH]c3ncc(C)cc23)c(F)n1` [PLX5622_(hemifumarate)], the synaptosome phagocytic index turned out to be 0.966.

Consider `CC1(C)S[C@@H]2[C@H](NC(=O)[C@H](N)c3ccc(O)cc3)C(=O)N2[C@H]1C(=O)O` [Amoxicillin_(sodium)], for which the synaptosome phagocytic index amounted to 0.69. Turning to `Cc1cc([C@@]23c4ccccc4C(=O)N2CCN3C(=O)c2ccc(F)c(F)c2)ccc1Cl`, the synaptosome phagocytic index is 0.335. As to `CC1(C)S[C@@H]2[C@H](NC(=O)[C@H](N)c3ccc(O)cc3)C(=O)N2[C@H]1C(=O)O` [Amoxicillin_(trihydrate)], the synaptosome phagocytic index came to 0.942. `CN(C)CC(c1ccc(O)cc1)C1(O)CCCCC1` (stereo unspecified) [Desvenlafaxine_(succinate_hydrate)]: the synaptosome phagocytic index is 1.11. In the case of `NC(=O)c1cccc(-c2cccc(OC(=O)NC3CCCCC3)c2)c1` it was 0.86; in that of `C#Cc1cccc(Nc2ncnc3cc(OCCOC)c(OCCOC)cc23)c1` [Erlotinib], 0.798; in that of `CN/C(=N\CCSCc1nc[nH]c1C)NC#N` [Cimetidine], 1.07.

For the molecule `Nc1nc2ccc(OC(F)(F)F)cc2s1` [Riluzole], the synaptosome phagocytic index was determined as 0.991. For `N=C(N)NC(=O)Cc1c(Cl)cccc1Cl` [Guanfacine_(hydrochloride)], the synaptosome phagocytic index stood at 1.13. In the case of `CNCC[C@@H](Oc1ccccc1C)c1ccccc1` [Atomoxetine_(hydrochloride)], the synaptosome phagocytic index stood at 1.16. In the case of `O=C1N[C@@H](Cc2cnc[nH]2)C(=O)N2CCC[C@@H]12` [Cyclo(his-pro)_(TFA)] it was 0.449; in that of `CN(C)CCC[C@@]1(c2ccc(F)cc2)OCc2cc(C#N)ccc21` [Escitalopram_(oxalate)], 0.946; in that of `Fc1c(Br)cccc1Nc1ncnc2cc3c(cc12)OCCO3`, 0.118. Next, `CO/N=C(\C(=O)N[C@@H]1C(=O)N2C(C(=O)O)=C(COC(C)=O)CS[C@H]12)c1csc(N)n1` [Cefotaxime_(sodium_salt)]: 0.951. Next, `CN(C)C(=O)c1cc2cnc(Nc3ccc(N4CCNCC4)cn3)nc2n1C1CCCC1` [Ribociclib]: 0.78.

As to `Cc1nc(N)nc(N)c1-c1ccc(Cl)c(Cl)c1` [Metoprine], the synaptosome phagocytic index is 1.25. Next, `O=C(NC1CCCCC1)N(Cc1ccccc1)CC1CCNCC1`: 0.882; `O=C(O)c1cc(/N=N/c2ccc(S(=O)(=O)Nc3ccccn3)cc2)ccc1O` [Sulfasalazine]: 0.883; `COc1cc2nc(N(C)CCCNC(=O)C3CCCO3)nc(N)c2cc1OC` (stereo unspecified) [Alfuzosin]: 0.938. Next, `Nc1nc(=O)n([C@@H]2CS[C@H](CO)O2)cc1F` [Emtricitabine]: 0.777. On to `CCC(C)C(N)C(=O)NCCN1CCOCC1` (stereo unspecified) [LM11A-31_(dihydrochloride)], for which the synaptosome phagocytic index turned out to be 0.844. With `CN(Cc1cnc2nc(N)nc(N)c2n1)c1ccc(C(=O)N[C@@H](CCC(=O)O)C(=O)O)cc1` [Methotrexate], the synaptosome phagocytic index turned out to be 1.02. Consider `O=C1Cc2cc(CCN3CCN(c4nsc5ccccc45)CC3)c(Cl)cc2N1` [Ziprasidone_(hydrochloride_monohydrate)], for which the synaptosome phagocytic index was determined as 0.51. Turning to `Nc1nc2c(ncn2COCCO)c(=O)[nH]1` [Acyclovir], the synaptosome phagocytic index stood at 0.731. In the case of `Nc1nc(=O)[nH]cc1F` [Flucytosine] it was 0.853; in that of `Cn1nnc2c(C(N)=O)ncn2c1=O` [Temozolomide], 0.824; in that of `C[C@]12C=CC(=O)C=C1CC[C@@H]1[C@@H]2C(=O)C[C@@]2(C)[C@H]1CC[C@]2(O)C(=O)CO` [Prednisone], 0.718. In the case of `CC(C)c1nc(CN(C)C(=O)N[C@H](C(=O)N[C@@H](Cc2ccccc2)C[C@H](O)[C@H](Cc2ccccc2)NC(=O)OCc2cncs2)C(C)C)cs1` [Ritonavir] it was 0.742; in that of `COc1ccc2c(c1)c(CC(=O)O)c(C)n2C(=O)c1ccc(Cl)cc1` [Indomethacin_(sodium_hydrate)], 0.618. Next, `N[C@H](C(=O)O)[C@H](O)c1ccc(O)c(O)c1` [Droxidopa]: 0.507.

Consider `CCN(C(=O)c1c(O)c2c(Cl)cccc2n(C)c1=O)c1ccccc1` [Laquinimod], for which the synaptosome phagocytic index is 0.888. In the case of `CN(C)CCC=C1c2ccccc2CCc2ccccc21` [Amitriptyline_(hydrochloride)] it was 0.997; in that of `Cc1ccccc1C(OCCN(C)C)c1ccccc1` (stereo unspecified) [Orphenadrine_(citrate)], 1.23.
